This excerpt belongs to a sample that is enriched for hits.
Cruzain inh Det: inhibitors of Trypanosoma cruzi cruzain with detergent | P25779 | purified cruzain, Z-FR-AMC fluorescence, 0.01% Triton | Potency, µM, inactives show max response, negative = inhibition, actives largely listed as inhibitors | hit rate 0.43% among 200,000 | AID 1478;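 also: plate controls were neutral wells for no effect and buffer without enzyme for full effect; nearly all actives have a fitted effect of over 40% in size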
Target sequence (P25779 123-467 limits assumed): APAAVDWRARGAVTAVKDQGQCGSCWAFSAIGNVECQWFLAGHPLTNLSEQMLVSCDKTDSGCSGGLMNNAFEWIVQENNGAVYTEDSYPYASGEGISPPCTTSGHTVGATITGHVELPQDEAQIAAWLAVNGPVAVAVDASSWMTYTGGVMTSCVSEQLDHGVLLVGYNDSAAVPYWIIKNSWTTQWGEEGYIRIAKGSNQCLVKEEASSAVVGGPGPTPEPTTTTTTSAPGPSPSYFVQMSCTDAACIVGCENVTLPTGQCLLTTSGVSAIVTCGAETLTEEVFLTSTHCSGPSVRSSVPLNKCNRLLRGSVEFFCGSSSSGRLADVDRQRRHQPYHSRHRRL
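Purified cruzain (1.5 nM final) was preincubated with compounds for 15 min at room temperature in 100 mM sodium acetate pH 5.5, 5 mM DTT, 0.01% Triton X-100. Reaction started with 2 uM Z-FR-AMC; AMC fluorescence change over 60 s gave activity.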
FBPA Giardia inh: Giardia lamblia aldolase inhibition. A8B2U2. AID 2451. hit rate 0.71% among 290,000. purified Giardia FBPA. Potency, µM (series often up to 59.6 µM), for the others: at the highest dose activity, negative = inhibition, most hits filed as inhibitors; also: nearly all actives have a fitted effect of over 55% in size
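40 nM FBPA preincubated 10 min at RT with compound (up to 57.5 uM final), then substrate plus GAPDH/TPI/NAD/arsenate coupling and diaphorase/resazurin added. Fluorescence read after 20 min at RT, 525/598 nm.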
Cruzain noTriton: cruzain (T. cruzi) inhibition without detergent; hit rate 2.3% among 200,000; Potency, µM, for the others: max response, negative = inhibition, most hits filed as inhibitors; AID 1476; purified cruzain, Z-FR-AMC fluorescence, no detergent;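 also: plate controls were enzyme without inhibitor for no effect and buffer without enzyme for full effect; nearly all actives have a fitted effect of over 40% in size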
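Purified cruzain at 1.5 nM, pre-incubated 15 min with compound at room temperature in 100 mM sodium acetate pH 5.5, 5 mM DTT, 0.00005% Triton X-100. Reaction started with 2 uM Z-FR-AMC; AMC fluorescence increase over 60 s gives rate.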
* = called active by the depositor; ? = inconclusive; . = no result given; [ ] = remark or other dose. Calls follow the shape of the dose curve; as a rule, active = well fitted curve in the direction sought with a large enough effect; inconclusive = small, poorly fitted or top-dose-only effect, or another doubt; inactive = no such curve, though single readings can be large; an effect the other way counts as inactive or inconclusive. Unless noted, % is scaled to controls: 0 for no effect and ±100 for the full control effect; potency is read from the fitted curve at half-maximal effect.

SMILES	Cruzain inh Det	FBPA Giardia inh	Cruzain noTriton
CCC(O)c1nc2ccccc2n1Cc1cc(C)ccc1C (stereo not given)	-2%	.	-11%
CN1CCN(C(c2ccc(Br)cc2)c2cc(Cl)c3cccnc3c2O)CC1 (stereo not given)	.	10%	.
N=C(N)SCc1ccc(Cl)c2ccccc12 (tested in a mixture with another compound)	1%	.	-4%
CCc1ccc(N2C(=O)NC(=O)/C(=C\c3cccn3CCOc3ccc(C(C)C)cc3)C2=O)cc1	-1%	3%	10µM*
N/C(=N\N=C/c1ccc(F)cc1)N/N=C\c1ccc(F)cc1	.	-26%	.
C[C@H]1/C=C\CC(=O)OC[C@H](C)C(=O)N2CCC[C@@H]2C(=O)OC1	.	1%[12.9 µM]	.
CCCn1c(C)nc2c(NCCCN(CCO)CCO)nc(C)nc21	3%	0%	-12%
Cc1ncc(COP(=O)(O)O)c(C)c1O	5%	.	-1%
CCOC(=O)c1ccc(-c2ccc(/C=N/NC(=O)c3cncc(Br)c3)o2)cc1	.	5%	.
Cc1cc2c(c(C)c1Cl)C(c1ccc3c(c1)OCO3)CC(O)(c1ccccc1)O2 (stereo not given)	.	-10%	.
CC(C)N(C(=O)COC(=O)CNC(=O)c1ccc(Br)cc1)c1ccccc1	16µM*	3%	16µM*
CNc1nc(-c2ccccc2)nc(-c2ccc(OC)cc2)c1C#N	.	3%	.
COc1ccc(CC(=O)Nc2nc(-c3ccc(F)c(F)c3)cs2)cc1	.	0%	.
Cc1c(Cl)c(C(F)F)nn1CC(=O)NC1C(=O)N2C(C(=O)O)=C(CSc3nnnn3C)CSC12 (stereo not given)	.	-20%	.
CCOc1ccc(NC(=O)C(c2ccccn2)N(C(=O)CCl)c2ccc(OC)cc2)cc1 (stereo not given)	-4%	7.1µM*	-4%
CCCn1c2ccccc2c2nnc(SC(CC)C(=O)Nc3sc4c(c3C#N)CCCC4)nc21 (stereo not given)	0%	-5%	10µM*
O=C(NCCn1c(C(F)(F)F)nc2cc(C(F)(F)F)ccc21)[C@H]1CCCN1c1nc(CN2CCCCC2)cs1	.	-1%	.
CCOc1ccc(Nc2sc(C(=O)c3ccc4c(c3)OCO4)c(N)c2S(=O)(=O)c2ccc(C)cc2)cc1	-3%	.	3.2µM*
Cc1cccc(-n2c(=O)c3ccccc3n(Cc3ccc(F)cc3)c2=O)c1	-6%	.	-6%
Cc1ccccc1Cn1c(SCc2ccc(C(=O)NCCc3ccccc3)cc2)nc2ccncc21	-9%	.	2%
COc1ccc(-c2cc(C3C4C=CCCC4(C)C(=O)N3Cc3ccccc3)ccc2F)cc1OC (stereo not given)	.	-5%	.
CN(C)C(=O)CSc1nnc(-c2ccc(F)cc2)c2ccccc12	.	-6%	.
Cc1ccc(NC(=S)N2CCCC(c3nc4ccc(C)cc4[nH]3)C2)c(C)c1 (stereo not given)	?	-5%	-26%
CCOc1ccccc1NC(=O)c1c(NC(=O)CNCc2ccco2)sc2c1CCC2	-1%	6%	10µM*
C/C=C1\COC(C(=O)NCc2ccccn2)(C(F)(F)F)C=C1C=C(C)C (stereo not given)	.	-9%	.
SMILES	Cruzain inh Det	FBPA Giardia inh	Cruzain noTriton
Cc1ccccc1NC(=O)c1ccc(Nc2c([N+](=O)[O-])cc([N+](=O)[O-])c3ccccc23)cc1	-6%	5%	32µM*
CCOc1ccccc1Nc1nnc(-c2cc3cc(Cl)ccc3oc2=O)s1	4%	.	-2%
COc1ccc(/C=C2\CCC(C3CCCC3)C2=O)cc1 (stereo not given)	.	5%	.
COc1cccc(Cn2cc(C(=O)c3ccc(Cl)cc3)c(=O)c3ccccc32)c1	-3%	.	15%
CN=C1N[C@H](c2ccccc2)N(c2ccccc2)S1	0%	22µM*	11%
C=CC1CC=CCC1 (stereo not given)	2%	.	-1%
CCn1c2ccc(C)cc2c2nnc(SCCN3CCCCC3)nc21	.	1%	.
COc1cccc(C2CC(c3cccs3)=NN2C(=O)CSc2nc3c(cnn3-c3ccc(F)cc3)c(=O)[nH]2)c1OC (stereo not given)	3.5µM*	-4%	?
O=Nc1c(O)[nH]c2ccc(F)cc12	.	2%	.
N#Cc1c(NC(=O)COC(=O)C2CC3C=CC2C3)oc(-c2ccccc2)c1-c1ccccc1 (stereo not given)	-7%	2%	7.9µM*
COc1ccccc1Nc1nc(-c2cccc(N3C(=O)c4ccccc4C3=O)c2)cs1	-3%	3%	7.9µM*
CCOc1ccccc1NC(=O)c1cc2cc(C)ccc2n1C	-3%	.	-2%
Cc1ccc(S(=O)(=O)NC2c3cccc4cccc(c34)C2Sc2nncn2C)cc1 (stereo not given)	2%	2%	-8%
CCC(CC)C1=NN2C(=N)/C(=C\c3cc(C)n(-c4cccc(C)c4)c3C)C(=O)N=C2S1	-8%	15%	25µM*
Cc1ccc(NC(=O)Cn2ccn(-c3ccc(F)c(F)c3)c(=O)c2=O)cc1C	-1%	.	-6%
CCOc1cccc(C2c3[nH]c4ccccc4c3CCN2C(=O)CSCc2ccc(F)cc2)c1 (stereo not given)	8%	.	-3%
CCCOc1ccc(NC(=O)C2CC(=O)N/C(=N/N=C(C)/C=C/c3ccc(N(C)C)cc3)S2)cc1 (stereo not given)	-16%	-2%	25µM*
